These compounds were tested on T1, p38-gamma. Settings: concentration: 1 μM, replicates: in singlicate; n = 1.
T1 construct: gene MAPK12
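Further: KINOMEscan kinase panel screen.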

`Nc1ncnc2[nH]c(-c3ccccc3)nc12` [AH5015] and `COc1cc2ncnc(Nc3ccc4nc(-c5ccccc5)[nH]c4c3)c2cc1OC.Cl` [GW282450] are the same in “%Inh” value: 0% for the first, 0% for the second.

Compared with `Cc1cc(-c2ccc3c(c2)CC[C@@H](N[C@@H](C)c2ccccc2)C3)cnc1N.Cl` [GW412617], `Cc1ccc(-c2cc(-c3c[nH]nc3-c3ccccn3)ccn2)cc1` [GW684088] is higher in “%Inh” value: 0% for the first, 11% for the second.

First: O=C(Nc1n[nH]c2cc(-c3cccc(F)c3F)ccc12)C1CC1 [SB-733894]
Second: O=C(Nc1n[nH]c2nc(-c3nccs3)c(Br)cc12)C1CC1 [SB-742251]
The “%Inh” value of the first is higher: 24% for the first, 0% for the second.

Going from `O=C(Nc1ccc2c(c1)OCO2)NC1CCN(c2ccnc(Nc3ccc(F)cc3)n2)C1` (stereo not shown) [GSK1379724] to `COc1cccc(NC(=O)NC2CCN(c3ccnc(Nc4ccc(F)cc4)n3)C2)c1` (stereo not shown) [GSK1379721], the “%Inh” value rises from 0% to 2%.

Going from `O=c1cc(N2CCOCC2)nc2n(Cc3cccc(Cl)c3Cl)ccn12` [GSK2286295] to `CS(=O)(=O)c1ccc(-c2c(-c3ncn[nH]3)sc(N3CCOCC3)c2C#N)cc1`, the “%Inh” value rises from 27% to 33%.

Compared with `CN(C)CCN(C)C(=O)c1cc(-c2ccncc2)c(-c2ccc(Cl)c(O)c2)o1.Cl.Cl` [SB-710397], `CN1C(=O)C(Nc2ccc(Cl)c(C(=O)O)c2)=C(c2ccc(Cl)cc2)C1=O` [SB-404290] is lower in “%Inh” value: 29% for the first, 27% for the second.

First: CC(C)(C)c1ccc(C(=O)Nc2cn3cc(Cl)ccc3n2)cc1
Second: Cc1ccc(NC(=O)Nc2cc(C(C)(C)C)nn2-c2ccccc2)cc1 [GSK1014915]
The “%Inh” value of the first is lower: 10% for the first, 50% for the second.

Compared with `COc1cc2nccc(Nc3ccc(NC(=O)c4ccc(C)cc4)c(O)c3)c2cc1OC.Cl` [GW440132], `COc1cc(Nc2nccc(N3CCC(NC(=O)Nc4cc(C)ccc4C)C3)n2)cc(OC)c1OC` (stereo not shown) [GSK1379762] is higher in “%Inh” value: 0% for the first, 24% for the second.

First: O=C1NC(=O)C(N2CCc3ccccc32)=C1c1ccccc1Cl [SB-373598]
Second: COc1ccc(C2=C(Nc3cccc(C(=O)O)c3)C(=O)NC2=O)cc1 [SB-390765]
The “%Inh” value of the first is lower: 18% for the first, 29% for the second.

`COc1cc2ncn(-c3cc(OCC4CCCO4)c(C(N)=O)s3)c2cc1OC` (stereo not shown) [GSK204607] and `COc1ccc(CNC(=O)NC2CCN(c3ccnc(Nc4cc(OC)c(OC)c(OC)c4)n3)C2)cc1` (stereo not shown) [GSK1379748] are the same in “%Inh” value: 0% for the first, 0% for the second.

`Cl.NC(=O)c1cccc(Nc2nccc(Nc3ccc(Oc4cccc(Cl)c4)c(Cl)c3)n2)c1` [GW659008] and `Cn1ccc2ncnc(Oc3ccc(NC(=O)Nc4ccccc4)cc3)c21` are the same in “%Inh” value: 0% for the first, 0% for the second.

First: COc1ccccc1CNC(=O)c1cc(C(=O)c2ccccc2C)c[nH]1 [GSK364507]
Second: Cc1cccc(-c2nc(Nc3ccc4[nH]ncc4c3)c3ccccc3n2)n1 [GW857175]
The “%Inh” value of the first is lower: 0% for the first, 50% for the second.

Going from `NC(=O)c1nnc2ccccc2c1N` to `Cc1csc(-c2nc(Nc3ccncc3)c3ccccc3n2)n1` [GW869640], the “%Inh” value falls from 43% to 39%.

Compared with `Cc1cccc(-c2cc(Nc3ccncc3)c3ccccc3n2)n1` [GSK223675], `Cc1cccc(-c2nc(C)cc(Nc3ccncc3)n2)n1` [GSK257997] is lower in “%Inh” value: 22% for the first, 6% for the second.

Compared with `Cn1ccc2ncnc(Oc3ccc(Nc4nc5ccccc5[nH]4)cc3)c21`, `Fc1cc(Cl)ccc1Nc1ccnc2cc(I)ccc12` [GW551191] is higher in “%Inh” value: 0% for the first, 1% for the second.

`CCn1c(-c2cccnc2O)nc2cnccc21` [SB-736715] and `Fc1cccc(COc2nnc(-c3ccc4c(c3)CCO4)o2)c1` are the same in “%Inh” value: 0% for the first, 0% for the second.

`CC1=C(C(=O)Nc2cc3cn[nH]c3cc2F)C(c2ccc(C(F)(F)F)cc2)CC(=O)N1` (stereo not shown) [GSK429286] and `O=C(Nc1n[nH]c2nc(-c3nccs3)c(Br)cc12)C1CCCC1` [SB-742609] are the same in “%Inh” value: 0% for the first, 0% for the second.

— paper PMC5540273 (PLoS ONE, 2017)
